# Experimental data: PubChem BioAssay AID449762 (Southern Research Specialized Biocontainment Screening …, 2010)
# Out of some 330,000 compounds screened, about 1,900 (0.58%) were called active. Roughly 4% stayed inconclusive and do not appear here. Not all results are given here. Measured potencies and affinities stand elsewhere. Unmarked numbers belong to inactive results. Rule as the data show it: inconclusive = inhibition above about 70% without an active follow-up result; inactive = below that.
# Assay: M. tuberculosis growth inhibition, HTS (AID 449762);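 also: bacterial growth assessed after seven days of incubation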
# Conditions: M. tuberculosis H37Rv growth inhibition, 7H9 media; at 25 µM; hits give high values
row,SMILES,inhibition [%]
1,CN1/C(=C\C(=O)c2cccnc2)C(C)(C)c2ccccc21,14.2
2,CN1/C(=C\C(=O)c2ccco2)C(C)(C)c2ccccc21,1.21
3,CCC(C)[C@H](NC(=O)Nc1ccc(S(N)(=O)=O)cc1)C(=O)OC (stereo not given in full),1.32
4,O=C(CCl)Nc1ccc(S(=O)(=O)NC2=NCCCCC2)cc1,47.6
5,Cc1cc(NC(=O)/C=C/c2ccccc2)no1,11.4
6,COC(=O)c1cc(/C=C/c2ccccc2)[nH]n1,37.7
7,O=C(c1ccc(C(F)(F)F)cc1)N1CCC(=O)N(C(COCc2ccc(Cl)cc2)Cc2ccccc2)CC1 (stereo not given),-0.74
8,CCSc1nc2ccccc2n1CC(N)=O,-10.4
9,CC(C)(C(=O)O)c1ccc(C(O)CCCN2CCC(C(O)(c3ccccc3)c3ccccc3)CC2)cc1 (stereo not given),6.01
10,CC(C)(C(=O)O)c1ccc([C@H](O)CCCN2CCC(C(O)(c3ccccc3)c3ccccc3)CC2)cc1,6.89
11,Cc1ccc2cc(CCNC(=O)c3ccc4c(c3)OCO4)c(=O)[nH]c2c1C,-3.26
12,Cn1ccc(NC(=O)CCl)n1,57.5
13,Cn1c(=O)n(C)c2cc(NC(=O)CCl)ccc21,64.7
14,CSc1ccc(CCNS(=O)(=O)c2c(C)[nH]c(C)c2C(=O)N2CCCCC2)cc1,-2.39
15,Cc1ccc(NC(=O)C2CCC(CNC(=O)[C@@H]3Cc4ccccc4CN3)CC2)c(C)c1 (stereo not given in full),7.99
16,Cn1c(O)c(/C=N/N2CCCCC2)c(=O)[nH]c1=O,-3.56
17,C=CCSC1=C(C#N)C(c2ccccc2C)CC(=O)N1 (stereo not given),1.95
18,COc1c[nH]n(-c2ccccc2)c(=O)c1=O,2
19,COc1cc2[nH]c(=O)n(C3CCCCC3)c(=O)c2cc1OC,-2.86
20,COc1ccc([C@H]2CC(=O)C=C(c3ccc4[nH]ccc4c3)C2)cc1OC,55.7

row,SMILES,inhibition [%]
1,O=C1C=C(c2ccc3ccccc3c2)C[C@@H](c2ccc(Cl)cc2)C1,19.3
2,O=C(Nc1ccc(F)c(F)c1)C1CCN(S(=O)(=O)c2cccc3nonc23)CC1,-5.72
3,Cn1nc(C(=O)Nc2cc(Cl)ccc2N2CCCC2)c2ccccc2c1=O,1.5
4,CC(=O)Nc1ccc(NC(=O)COc2ccc3c(c2)CCC3)cc1,1.68
5,Cc1cccnc1NC(=O)COc1ccc2c(c1)CCC2,54.8
6,O=C(c1ccc2snnc2c1)N1CCCCC1,-3.95
7,Cc1ccc(N2CC(C(=O)Nc3nccs3)CC2=O)cc1Cl (stereo not given),10.9
8,CCc1nnc(NC(=O)C2CC(=O)N(c3ccc(C)cc3)C2)s1 (stereo not given),11.9
9,COC(=O)/C(C#N)=C/c1c(-c2ccccc2)nc2n1CCS2,-12.2
10,CCNc1nc(NC(C)C)nc(NS(=O)(=O)c2ccc(N)cc2)n1,-9.39
11,O=C(N/N=C/C=C/c1ccccc1)c1cccnc1,-0.94
12,CC(/C=C/c1ccco1)=N\NC(=O)c1cccnc1,-3.96
13,S=C1NCN(Cc2ccco2)CN1Cc1ccco1,7.57
14,CC(C)(C)N1CSC(=S)N(Cc2ccccc2)C1,65
15,COCCN1CSC(=S)N(Cc2ccco2)C1,66.9
16,CC(C)N1CSC(=S)N(Cc2ccccc2)C1,64.3
17,O=C(CCN1C(=O)c2ccccc2C1=O)Nc1ccc(F)cc1,-6.8
18,CN(C)CCCN(C(=O)c1cc(-c2cccs2)nc2ccccc12)c1nc2c(F)cccc2s1,49.4
19,CN(C)CCCN(C(=O)c1nc2ccccc2s1)c1nc2ccc(F)cc2s1,-11.9
20,C[C@H](CO)N1C[C@H](C)[C@@H](CN(C)C(=O)NC2CCCCC2)Oc2ccc(NC(=O)Cn3cnnn3)cc2C1=O,4.07

row,SMILES,inhibition [%]
1,Cc1c(C)c(C)c(CN2CCCC2)c(C)c1C,2.65
2,CNC(=O)c1ccc(NC(=O)CCc2c(C)noc2C)cc1,-12.4
3,CC[C@@]12C(=O)N(c3cccc(F)c3)C(=O)N1[C@H](c1ccc(F)cc1)[C@@H]1C(=O)N(C3CCCCC3)C(=O)[C@@H]12,0.17
4,CC(=O)Nc1ccc(N2C(C(C)=O)=NN(c3ccccc3)C2c2cccs2)cc1 (stereo not given),1.3
5,CC(=O)C1=NN(c2ccccc2)C(c2cccs2)N1c1ccccc1 (stereo not given),-3.16
6,CC(=O)OCC1=C(C(=O)O)N2C(=O)C(NC(=O)C(C)Cn3cc(Cl)cn3)C2SC1 (stereo not given),-1.4
7,CCCSc1nsc(SCCC)c1C#N,-0.55
8,CN(Cc1ccccc1)C(=O)Cn1c(=O)oc2cc(S(=O)(=O)N3CCCC3)ccc21,-1.71
9,COc1cc(C2C(C(=O)C(C)(C)C)=C(O)C(=O)N2Cc2ccccc2)ccc1O (stereo not given),1.41
10,Cc1ccc(NC(=O)c2oc3ccc(S(=O)(=O)N4CCOCC4)cc3c2C)cc1C,-7.43
11,COc1cccc(NC(=O)c2oc3ccc(S(=O)(=O)N4CCOCC4)cc3c2C)c1,58
12,O=C(O/N=C1/CCCc2occc21)c1ccccc1,6.31
13,CCCn1c(S(=O)(=O)O)nc2ccccc21,5.54
14,COc1cc2c(cc1OC)C(C)N(S(=O)(=O)c1cccs1)CC2 (stereo not given),-12.1
15,O=C(NC1CCCCC1)C(c1ccc(F)cc1)N(CCN1CCOCC1)C(=O)c1ccc(-c2ccccc2)[nH]1 (stereo not given),42.3
16,O=C(NC1CCCC1)C(c1ccncc1)N(CCCN1CCOCC1)C(=O)c1ccc(-c2ccccc2)[nH]1 (stereo not given),3.89
17,CCC(COC(=O)Nc1ccccc1)NC(=O)OC(C)C (stereo not given),-6.07
18,COc1cccc(Cn2cnc3c(NS(=O)(=O)c4cc(Cl)ccc4Cl)c(C)c(C)cc32)c1,0.44
19,NS(=O)(=O)c1ccc(Nc2nc(-c3ccc4ccccc4c3)cs2)cc1,1.78
20,Oc1ccc(Nc2nc(-c3ccc(O)cc3)cs2)cc1,4.52
